VDR inhibitor = Inhibitors of the vitamin D receptor (VDR): qHTS | Vitamin D3 receptor (Homo sapiens), P11473 | VDR-SRC2-3 peptide fluorescence polarization, 2 h | Potency, µM, without a hit: max response, negative = inhibition, hits mostly inhibitors | 400,000 tested, 0.93% active | AID 504847, 2011
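Reagent solutions, kept cold and dark, are dispensed first; compounds are then pinned in at 23 nl, plates briefly spun, and incubated 2 h at ambient temperature. Inhibition of VDR–SRC2-3 peptide binding is read by fluorescence polarization.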
PLK1 PBD block = qHTS for Inhibitors of PLK1-PDB (polo-like kinase 1 - polo-box domain): Primary Screen; 360,000 tested, 2.8% active; AID 720504, 2013; Potency, µM, for inactives: max response, negative = inhibition, usual class: inhibitors; Plk1 PBD binding of FITC phosphopeptide, fluorescence polarization; also: series mostly up to about 57 µM; nearly all actives have a fitted effect of over 65% in size
Sfp inh = qHTS Assay for Inhibitors of Bacillus subtilis Sfp phosphopantetheinyl transferase (PPTase); AID 1490, 2009; Biochemical Sfp PPTase activity, qHTS; 310,000 tested, 3.5% active; 4'-phosphopantetheinyl transferase ffp (Bacillus subtilis), Q9F4F7; Potency, µM, inactives show largest response in the series, negative = inhibition, actives largely listed as inhibitors;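 also: the enzyme is Sfp with the accession as filed and its product quenches rhodamine fluorescence; 0% = enzyme reaction without inhibitor and -100% = no enzyme wells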
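Buffer: 50 mM Hepes-Na pH 7.6, 10 mM MgCl2, 0.01% Nonidet P-40, 0.01% BSA. Enzyme 15 nM, pre-exposed to compound 15 min; substrates then added and fluorescence change tracked over 30 min.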
12-LOX inh = Primary qHTS assay for inhibitors of human arachidonate 12S-lipoxygenase (ALOX12): Round 2 | purified 12hLO, xylenol orange hydroperoxide absorbance | Potency, µM (top dose mostly 108 µM), without a hit: top-dose activity change, negative = inhibition, usual class: inhibitors | 580,000 tested, 1.1% active | AID 1671190, 2021
Target sequence (P18054 whole entry, looked up): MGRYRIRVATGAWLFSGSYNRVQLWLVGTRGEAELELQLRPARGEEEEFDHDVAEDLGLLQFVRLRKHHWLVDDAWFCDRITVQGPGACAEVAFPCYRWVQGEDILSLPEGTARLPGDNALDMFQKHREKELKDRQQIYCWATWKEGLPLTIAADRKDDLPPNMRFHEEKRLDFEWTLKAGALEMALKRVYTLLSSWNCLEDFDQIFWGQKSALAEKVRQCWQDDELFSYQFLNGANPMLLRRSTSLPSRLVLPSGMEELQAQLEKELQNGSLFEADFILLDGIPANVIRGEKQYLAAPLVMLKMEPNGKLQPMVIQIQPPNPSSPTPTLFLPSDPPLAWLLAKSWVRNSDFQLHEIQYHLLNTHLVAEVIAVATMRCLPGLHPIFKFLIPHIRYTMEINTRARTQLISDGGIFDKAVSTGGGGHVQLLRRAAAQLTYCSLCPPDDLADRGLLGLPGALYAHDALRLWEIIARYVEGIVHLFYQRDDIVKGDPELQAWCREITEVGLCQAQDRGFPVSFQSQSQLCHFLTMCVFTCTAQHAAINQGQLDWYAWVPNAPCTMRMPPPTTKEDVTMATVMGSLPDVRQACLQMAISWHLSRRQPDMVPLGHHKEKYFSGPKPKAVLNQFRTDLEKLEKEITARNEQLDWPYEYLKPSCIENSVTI
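Purified human 12hLO (150 nM final) in 25 mM Hepes, 0.01% Triton X-100, pH 7.0 was preincubated 15 min at room temperature with compound. Then 40 uM arachidonic acid was added, 30 min. Hydroperoxide was read by Fe-XO absorbance ratio 573/405 nm.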
The depositor's hits bear a star; ? = inconclusive; . = not tested or not shown; ! = a repeat was not active; [ ] = remark or other dose. Compounds with a hit are over-represented: about 4.2% of the library has one in this group of screens. Calls follow the shape of the dose curve; as a rule, active = well fitted curve in the direction sought with a large enough effect; inconclusive = small, poorly fitted or top-dose-only effect, or another doubt; inactive = no such curve, though single readings can be large; an effect the other way counts as inactive or inconclusive. Unless noted, % is scaled to controls: 0 for no effect and ±100 for the full control effect; potency is read from the fitted curve at half-maximal effect.

SMILES	VDR inhibitor	PLK1 PBD block	Sfp inh	12-LOX inh
CCc1nc2ccc(C(=O)N3CCN(c4cccc(C)c4C)CC3)cc2nc1CC	?	26.7µM*	-16.0%	?
C(=NN=Cc1c[nH]c2ccccc12)c1c[nH]c2ccccc12	.	-5.2%	.	-16.1%
CCOc1ccc(S(=O)(=O)Nc2ccc3c(c2)OCO3)c2cccnc12	-12.1%	-11.9%	56.2µM*	7.8%
CC(C)(C)C(=O)Nc1nc(=S)ss1	?	?	22.4µM*	?
CCC(c1cccs1)N1C(=O)[C@H]2CN(S(=O)(=O)c3cccc(Cl)c3)C[C@H]2C1=O (stereo not given in full)	.	.	.	31.6µM*
Cc1cc(-c2ccccc2)nc(N(C)NC(=O)c2cccc(C(F)(F)F)c2)c1S(C)(=O)=O	-10.0%	29.9µM*	16.4%	0.0%
CCOc1ccc(C(=S)N2CCCC2)cc1	1.3%	-3.9%	2.7%	-0.5%
COc1cc(/C=C/C(=O)OCC(=O)Nc2ccccc2Sc2ccc(Cl)cc2)ccc1O	-19.5%	-0.1%	-18.8%	-16.7%
Cc1ccc(-n2ncc3c(N4CCC(C(N)=O)CC4)ncnc32)c(C)c1	18.1%	-3.4%	19.6%	.
CC1(C)CC(=O)C(=Cc2cn(CCC#N)nc2-c2ccc(F)cc2)C(=O)C1	?	3.36µM*	56.2µM*	-21.4%
CCSc1oc(-c2ccccc2)nc1S(=O)(=O)c1ccc(F)cc1	.	.	.	10µM*
O=C(O)c1ccc(Cn2cc(/C=C\[N+](=O)[O-])c3ccccc32)o1	12.6µM*	26.7µM*	-26.5%	?
CCn1c(=O)c(C(=O)NNC(=O)c2ccccc2)c(O)c2ccccc21	16.2%	2.3%	25.9%	-5.4%
C/C(=N\NC(=O)c1cc(-c2ccncc2)nc2ccccc12)c1ccc(N2CCOCC2)cc1	-16.0%	29.9µM*	4.8%	-10.9%
Cn1c(CNc2ccc(O)cc2)nc2ccccc21	3.0%	-6.3%	79.4µM*	-26.1%
COc1ccccc1CNC(=O)c1ccc(C)s1	-4.7%	-14.4%	13.8%	1.3%
Cn1c(N)c(C(=O)COC(=O)C2(c3ccc(Cl)cc3)CCCC2)c(=O)n(C)c1=O	-23.3%	2.99µM*	-4.0%	0.0%
CCOCc1nnc(NC(=O)COC)s1	-2.4%	-26.6%	50.1µM*	-11.3%
CCc1ccc(CNC(=O)CN2C(=O)CCn3nc(-c4cn(C)c5ccccc45)cc32)cc1	2.5%	.	.	?
CC(=O)c1ccc(N2CCN(S(=O)(=O)c3ccc4ccccc4c3)CC2)cc1	19.7%	2.4%	.	2.1%
O=c1cc(CN2CCN(c3ccc(O)cc3)CC2)nc2scc(-c3ccccc3)n12	-11.9%	-14.4%	56.2µM*	?
CCN(CC(=O)Nc1ccccc1C(F)(F)F)C(=O)Cc1cccs1	-14.8%	-2.8%	.	15.0%
Cc1ccc(C)n1-c1ccc(C(=O)/C=C/N(C)C)cc1	-8.0%	-18.3%	7.8%	-20.5%
CC1=NN(c2nc(-c3ccc(C)cc3)cs2)C(=O)C1N=Nc1cccc(O)c1 (stereo not given)	79.4µM*	4.74µM*	-14.6%	?
CC(=O)OC[C@H]1O[C@@H](n2ccc(=O)[nH]c2=S)C(OC(C)=O)C1OC(C)=O (stereo not given in full)	-5.7%	-2.0%	-24.9%	-20.0%
SMILES	VDR inhibitor	PLK1 PBD block	Sfp inh	12-LOX inh
CCC(=O)N1N=C(c2ccc(C)o2)CC1c1ccc(Br)cc1 (stereo not given)	-16.4%	-25.7%	50.1µM*	-23.4%
O=C(O)CCCN1C(=O)C(=O)/C(=C(/O)c2ccc(Cl)cc2)C1c1ccccc1 (stereo not given)	9.7%	-30.4%	19.0%	-17.0%
Cc1ccc(S(=O)(=O)N2CCN(C(=O)Cn3cnc4c3c(=O)n(C)c(=O)n4C)CC2)cc1C	15.0%	3.6%	.	-6.4%
Cc1ccc(NS(=O)(=O)c2ccc(Cl)c(NC(=S)NC(=O)C3CCCCC3)c2)cc1Cl	-9.6%	-1.6%	13.9%	12.6µM*
Cc1ccc(-c2nc(NC(=O)CSc3ncn[nH]3)ns2)cc1	14.1µM*	7.52µM*	22.3%	1.7%
CCC(C)NC(=O)c1ccccc1SC (stereo not given)	-1.0%	-15.0%	15.1%	0.0%
O/N=C1\CCCCC1C1=CCCCC1 (stereo not given)	.	.	.	25.3%
Cc1ccccc1NC(=O)COC(=O)c1ccc(S(=O)(=O)N2CCCCCC2)cc1	-1.9%	0.3%	.	-25.1%
NC(=O)c1ccsc1NC(=O)COC(=O)C1CCCN1C(=O)c1cccs1 (stereo not given)	-2.1%	-23.9%	2.1%	0.2%
CCOc1ccc(CCN2C(=S)N([C@@H](Cc3ccc(O)cc3)CN3CCC[C@@H]3CN3C(=S)NC[C@@H]3CC(C)C)C[C@@H]2Cc2ccc(O)cc2)cc1	.	-6.3%	.	?
Cc1ccc(/C=C/C(=O)Nc2ccc(S(=O)(=O)Nc3onc(C)c3C)cc2)cc1	18.1%	37.7µM*	8.1%	-2.7%
CCOC(=O)CSc1nc(N)nc(C)c1Cl	?	29.9µM*	-1.9%	?
COc1cc(-c2nc(=S)[nH][nH]2)cc(OC)c1OC	50.1µM*	-15.8%	50.1µM*	?
COc1cc(CNS(=O)(=O)c2ccc3c(c2)CC(C)N3C(=O)C2CCC2)cc(OC)c1OC (stereo not given)	-9.5%	-9.4%	17.2%	7.0%
COCCCn1c(=O)c2ccccc2n(Cc2ccccc2)c1=O	-15.9%	-8.5%	-18.8%	?
Cn1cc(C2=C(c3cn(CCCSC(=N)N)c4ccccc34)C(=O)NC2=O)c2ccccc21	-4.6%	.	50.1µM*	?
Nc1ccc2nc(-c3ccc(Cl)cc3)[nH]c2c1	1.5%	0.4%	-19.4%	-2.3%
COc1ccc(OC)c(C2CC(=O)N3CN(c4ccccc4)CSC3=C2C#N)c1 (stereo not given)	20µM*	26.7µM*	4.47µM*	?
S=C(Nc1cccc(Cl)c1)N(CCCN1CCCC1)Cc1cccn1Cc1ccc(Cl)cc1	-13.7%	-6.6%	63.1µM*	6.9%
CC(C)n1c2ccccc2c2nnc(SCC(=O)Nc3ccccc3C(=O)O)nc21	3.9%	26.7µM*	9.3%	-3.8%
COc1ccc(C(NC(=O)/C=C/c2ccco2)c2ccc(OC)cc2)cc1	?	?	25.1µM*	44.7µM*
Cn1cc(/C=N/NC(=O)COc2ccccc2[N+](=O)[O-])c2ccccc21	-2.2%	-7.8%	35.5µM*	9.1%
CSc1ccccc1OCc1cc(C(=O)N(C)CCn2nc(C)cc2C)no1	?	3.36µM*	-2.9%	?
C=C1CC2(OC1=O)c1ccccc1CCc1ccccc12	?	0.0%	.	-34.0%
Cc1nn(CC(=O)NCc2ccccc2)c(=O)c2cccn12	1.6%	2.0%	16.9%	-0.1%
SMILES	VDR inhibitor	PLK1 PBD block	Sfp inh	12-LOX inh
CCCCNC(=O)c1cnc(Cc2c[nH]c3ccccc23)c(I)c1	.	.	.	39.8µM*
O=C(O)C[C@@H]1CCN(C(=O)c2ccco2)C[C@@H]1CC1=NCCc2ccccc21	.	.	.	5.8%[176 µM]
Clc1ccc(OCCCc2nc(-c3ccncc3)no2)c(Cl)c1	-7.4%	-8.8%	-22.4%	9.3%[57.4 µM]
CC(OC(=O)c1nn(C)c(=O)c2ccccc12)C(=O)Nc1cc(C(F)(F)F)ccc1Cl (stereo not given)	.	.	.	58.3%
CCOC(=O)CC1(NC(=O)C2CCC(=O)N(CCc3ccc(OC)cc3)C2)CCCCC1 (stereo not given)	7.7%	1.1%	20.3%	5.1%
N=C1/C(=C\c2ccc(-c3cccc(C(=O)O)c3)o2)C(=O)N=C2SC=C(c3ccccc3)N12	-15.4%	?	0.5%	39.8µM*
CSc1cccc(NC(=S)N2CCCN(Cc3cccc(Cl)c3)C2)c1	-1.1%	-13.5%	6.5%	35.5µM*
